# From PubChem BioAssay AID743255 (National Center for Advancing Translational Sciences (NCATS), 2014)
# In all, about 390,000 compounds went through this assay and about 910 (0.23%) were called active. Roughly 5% stayed inconclusive and do not appear here. The sample holds actives, similar compounds and a random draw of the others, so the mix is not that of the screen. A number with no mark means an inactive call. Calls come from the whole dose curve; as a rule, active = well fitted inhibition curve with a large enough effect; inconclusive = small, poorly fitted or top-dose-only effect; inactive = no such curve, though single readings can be large or run the other way.
# Target: Ubiquitin carboxyl-terminal hydrolase 1 (Homo sapiens) (UniProt O94782)
# Sequence (O94782 whole entry, looked up): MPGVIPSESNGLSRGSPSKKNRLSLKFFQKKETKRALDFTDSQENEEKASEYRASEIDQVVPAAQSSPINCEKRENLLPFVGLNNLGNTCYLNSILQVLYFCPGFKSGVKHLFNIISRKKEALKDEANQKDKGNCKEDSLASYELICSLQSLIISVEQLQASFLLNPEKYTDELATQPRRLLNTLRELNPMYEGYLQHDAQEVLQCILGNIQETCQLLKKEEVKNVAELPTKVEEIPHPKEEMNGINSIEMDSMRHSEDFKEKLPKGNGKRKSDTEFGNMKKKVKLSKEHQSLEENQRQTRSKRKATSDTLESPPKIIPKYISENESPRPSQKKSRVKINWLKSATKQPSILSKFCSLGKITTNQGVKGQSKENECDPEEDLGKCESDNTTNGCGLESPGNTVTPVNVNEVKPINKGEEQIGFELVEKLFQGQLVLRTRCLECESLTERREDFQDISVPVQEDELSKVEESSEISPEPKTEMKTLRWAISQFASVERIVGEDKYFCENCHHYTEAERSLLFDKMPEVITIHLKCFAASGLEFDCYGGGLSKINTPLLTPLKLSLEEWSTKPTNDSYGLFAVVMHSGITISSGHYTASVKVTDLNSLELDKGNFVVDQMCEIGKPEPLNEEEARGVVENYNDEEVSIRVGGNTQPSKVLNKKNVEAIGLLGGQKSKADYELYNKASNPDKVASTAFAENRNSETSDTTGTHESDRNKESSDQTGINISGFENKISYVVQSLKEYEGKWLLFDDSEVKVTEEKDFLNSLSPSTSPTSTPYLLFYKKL
# Experiment: Inhibitors of USP1/UAF1: Primary Screen; note: nearly all actives have a fitted effect of over 60% in size
# Conditions: recombinant USP1/UAF1, Ub-Rhodamine cleavage fluorescence; series mostly up to 57.1 µM; activity change, negative = inhibition: at the top concentration
# Summary of the method: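 Step one: compound is pinned into 1nM USP1/UAF1 in HEPES pH 7.8 buffer with TCEP. Step two: 15 min room-temperature incubation. Step three: Ub-Rho (150nM final) starts cleavage, tracked by fluorescence over six one-minute reads.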
# % is set by controls: 0 for no effect and ±100 for the full control effect; potency is the fitted concentration of half-maximal effect.
Structure (SMILES),Potency,"activity change, negative = inhibition [%]"
CCC(=O)Nc1ccc(C)cc1-c1nc2ccccc2n(Cc2ccccc2)c1=O,–,-10.8
COc1ccc(NC(=O)c2cc3cc(C)ccc3n2C)cc1,–,-6.32
O=C(Cn1cnc2c(oc3ccccc32)c1=O)Nc1ccc(OC(F)(F)F)cc1,–,-19.8
CC(C)(C)c1ccc(C(=O)NCC(c2ccco2)S(=O)(=O)c2ccc(F)cc2)cc1 (stereo not given),–,-11.7
CN1/C(=C\C=C2\N=C(c3ccc(F)cc3)OC2=O)C(C)(C)c2ccccc21,28.2 µM (active),–
COc1ccc(NC(=O)CCCN2C(=O)CCn3nc(-c4cn(C)c5ccccc45)cc32)cc1OC,–,-13.8
Cc1cccc(-c2nc(SCC(=O)Nc3cc(C)on3)c3c(=O)n(C)c(=O)n(C)c3n2)c1,–,-20.7
CCC(=O)N1c2ccccc2CC1C(=O)N1CCN(c2ccccc2)CC1 (stereo not given),–,-26.3
CC1=CC2=NC(=O)/C(=C/c3coc4ccccc4c3=O)C(=N)N2O1,28.2 µM (active),–
CCN(CCCNC(=O)c1cc2c(=O)n(CC)c3ccccc3c2s1)Cc1ccccc1,28.2 µM (active),–
O=C(NCc1ccccc1)c1cc(-c2cccc(Cl)c2)on1,–,-5.34
CCOC(=O)c1c(S(=O)(=O)N2CCCC(C(=O)NCc3ccc(F)cc3)C2)c(C)n(CC)c1C (stereo not given),–,-24.5
O=C(CCC(=O)N1CC2CCCN2c2ccccc21)NCc1ccccc1Cl (stereo not given),–,-12.9
CCCN1C(=O)C(O)(CC(=O)c2ccc(CC)cc2)c2cc(Br)ccc21 (stereo not given),–,-6.09
COc1cccc(C(=O)NCc2ccc3c(c2)CCN3C(=O)c2ccncc2)c1,–,-9.61
Cc1ccccc1C(=O)N1CCC(C(=O)Oc2ccc(C#N)cc2)CC1,–,3.04
COC(=O)CN1C(=O)CSc2ccc(S(=O)(=O)Nc3cc(C)ccc3C)cc21,–,-7.07
CCOc1ccc(CNC(=O)C2CCN(c3nnc(-n4cccc4CNc4ccc(C)cc4)s3)CC2)cc1OC,–,8.02
CN(C(=O)c1ccc2c(c1)N(Cc1cccc(Cl)c1)C(=O)c1ccccc1S2=O)C1CCCCC1 (stereo not given),–,-9.49
CCN(CC)CCCC(C)n1c2nc(=O)[nH]c(=O)c-2nc2cc(Cl)ccc21 (stereo not given),25.1 µM (active),–
O=C(/C=C(O)/C=C/c1ccc(O)cc1)/C=C/c1ccc(O)cc1,28.2 µM (active),–
Cc1ccc(S(=O)(=O)Nc2nc(N)n(-c3ccccc3)n2)cc1,–,-2.87
CCC(=O)N1CCc2cc(Br)cc(S(=O)(=O)Nc3ccc(C)cc3C)c21,–,-10.7
COc1cc(OC)c(NC(=O)c2cnc(N3CCCC3)nc2C)cc1Cl,–,-25.5
CCN(C(=O)Cn1cnc2sc(C)c(S(=O)(=O)N3CCN(c4ncccn4)CC3)c2c1=O)c1ccccc1F,–,-30
Cc1ccc(OCC(=O)OCc2cc(=O)n3nc(C4CC4)sc3n2)cc1C,–,5.46
CC1Cc2cc(S(=O)(=O)CCC(=O)Nc3ccc(F)c(Cl)c3)ccc2N1C(=O)C1CC1 (stereo not given),–,-4.08

Structure (SMILES),Potency,"activity change, negative = inhibition [%]"
COc1ccc(Cc2nc3ccc(C(=O)NCc4ccccc4Cl)cc3o2)cc1,–,-2.36
CCOC(=O)c1c(C)[nH]c(CCC(=O)Nc2ccc(OC)c(OC)c2)c1C,–,-19
O=S(=O)(c1ccccc1)c1nc(-c2ccc(Cl)cc2Cl)oc1N1CCCCC1,–,-5.27
O=C(CN1CCN(Cc2ccc(Cl)cc2)C1=O)NCc1ccc(F)cc1,–,-1.87
NS(=O)(=O)c1ccc2nc(NC(=O)COc3ccccc3)sc2c1,–,4.94
O=C(OCc1cc(=O)n2nc(C3CC3)sc2n1)c1ccccc1Cl,–,-4.6
O=c1[nH]c2cc(Br)ccc2n2cccc12,–,-11.5
NC(=O)c1ccc(N2CCOCC2)nc1,–,-9.85
CCN(CC)c1ccc(C2C(C(N)=O)=C(C)Nc3nc(SCc4ccccc4)nn32)cc1 (stereo not given),–,-32.9
CCc1nn(CC(=O)N2CCN(c3cccc(C(F)(F)F)c3)CC2)c(=O)c2cc3occc3n12,–,-7.28
COc1ccc(NC(=O)CSc2nc3ccccc3[nH]2)cc1,–,-19.5
CCCCS(=O)(=O)c1oc(-c2cccs2)nc1S(=O)(=O)c1ccccc1,–,-25.3
COc1cccc(CNC(=O)C2CCN(S(=O)(=O)c3ccc4c(ccn4C)c3)CC2)c1,–,2.96
CCN(CC)CCNC(=O)Cn1ncc2c3ccccc3n(Cc3ccccc3C)c2c1=O,–,-16.9
Cn1c(COc2ccccc2C(C)(C)C)nc2ccccc21,–,3.12
CCc1ccccc1OCCSc1nc(-c2cccs2)nc2cc(=O)[nH]n12,–,-13.4
O=C(NCC(c1ccco1)S(=O)(=O)c1cccs1)c1ccc(F)cc1 (stereo not given),–,5.88
CCOc1ccc(CCNC(=O)Cn2nc(CC)n3c(cc4sc(CC)cc43)c2=O)cc1OCC,–,-31.2
Cc1nc(SCCOc2ccc(Cl)cc2)[nH]c(=O)c1Cc1ccccc1,–,-21.7
O=C(CCn1c(=O)c2sccc2n(Cc2ccc(F)cc2)c1=O)NCc1ccc2c(c1)OCO2,–,-8.87
COc1ccc(CCNC(=O)c2cc(=O)c3c(C)cc(C)cc3o2)cc1OC,–,-23.3
O=C1Nc2ccc([N+](=O)[O-])cc2C1=Nc1cccc(CO)c1,25.1 µM (active),–
CCCC(=O)Nc1cc(C(=O)NCc2ccc(OC)cc2)ccc1S(=O)(=O)c1ccc(Cl)cc1,–,-8.93
Cc1ccc(-c2nc3ccccn3c2Nc2c(C)cccc2C)o1,–,-23.3
CCOC(=O)c1cccc(NC(=O)C(Cc2ccccc2)NS(=O)(=O)c2cccc3nsnc23)c1 (stereo not given),–,-8.9
COc1c(Cl)cc(C(=O)N(Cc2ccccc2F)C2CCS(=O)(=O)C2)cc1Cl (stereo not given),–,0.438
Cc1ccc(OCC(=O)Nc2ccc(Cl)c(-c3nc4ccccc4[nH]3)c2)cc1C,–,-1.29

Structure (SMILES),Potency,"activity change, negative = inhibition [%]"
Cc1cc(C)c(/C=C2\C(=O)Nc3ccccc32)[nH]1,25.1 µM (active),–
Fc1ccc(CN2CCc3nc(Nc4ccccc4)ncc3C2)cc1F,–,-10.4
CCOC(=O)CC1C(=O)NCCN1c1nc2c(C)cccn2c(=O)c1/C=C1\SC(=S)N(C(C)CC)C1=O (stereo not given),8.91 µM (active),–
CCOc1ccc(CCNC(=O)c2ccc3c(c2)sc2nc(-c4ccc(F)cc4)cn23)cc1OCC,–,2.52
Cc1oc2ncnc(N3CCOCC3)c2c1C(=O)NCCc1ccccc1,–,-11.6
CCOC(=O)c1c(SCC(=O)Nc2cccc(C)c2C)nc(=O)[nH]c1C,–,-6.81
CC(C)NC(=O)c1nn(-c2ccccc2F)nc1CO,–,10.8
COc1ccc(S(=O)(=O)Nc2cc3c(C(=O)OC(C)C)c(C)oc3c3ccccc23)cc1,–,-16
CSc1nn(Cc2cccc(C)c2)c(N)c1S(=O)(=O)c1ccccc1,–,-28.8
CCOC(=O)c1ccc(NC(=O)CSc2nc3c([nH]c4ccccc43)c(=O)n2C)cc1,–,-16.3
CCOC(=O)c1ccc(NC2=CC(c3ccc(OCC)cc3)N(c3ccc(C(=O)OCC)cc3)C2=O)cc1 (stereo not given),–,-18.2
Cc1ccc(Cn2c(CNC(=O)Cc3cccc(C)c3)nc3cccnc32)cc1,–,-24
Cc1ccc(C2CCN(C(=O)c3cnn(-c4ccccc4Cl)c3C3CCN(C(=O)OC(C)(C)C)CC3)C2)cc1 (stereo not given),–,-21.9
CCCN(CCC)C(=O)Cn1c(=O)n(-c2ccc(Cl)cc2)c(=O)c2c3c(sc21)CCCCC3,–,-14.7
Cc1ccc(S(=O)(=O)N2CCCc3cc(NS(=O)(=O)c4cc(C)ccc4C)ccc32)cc1,–,-11.9
CCN(CC)c1ccc(NC(=O)CN2C(=O)c3cccnc3Oc3ccc(Cl)cc32)c(C)c1,–,-7.26
O=S(=O)(NCC(c1ccccc1)N1CCc2ccccc21)c1ccccc1 (stereo not given),–,-27.1
COCCn1c(N)c(NCc2ccccc2)c(=O)[nH]c1=O,–,-19.4
COc1cccc(NC(=O)Cn2c(=O)cc(C)c3c(C)nn(-c4cccc(F)c4)c32)c1,–,0.827
C[n+]1ccc(/C=C/c2c[nH]c3ccccc23)cc1,28.2 µM (active),–
COc1ccc(S(=O)(=O)/N=C2\C=C(NS(=O)(=O)c3ccccc3)C(=O)c3ccccc32)cc1,15.8 µM (active),–
COc1ccc(-n2c(SC)nc3sc4c(c3c2=O)CCN(C(C)=O)C4)cc1,–,-26.9
CCc1ccc(CNC(=O)c2cc3c(=O)n(CC)c4ccccc4c3s2)cc1,–,-21.7
N#Cc1ccc(C2=CC(=O)C[C@H](c3ccc(Cl)cc3)C2)cc1,–,-5.63
CCc1ccc(CNC(=O)C2CCN(c3nn4cc(-c5ccc(F)cc5)nc4s3)CC2)cc1,–,-6.33
CCCSc1ncc(Cl)c(C(=O)Nc2c(C(=O)Nc3ccccc3)oc3ccccc23)n1,–,-10.5
